Experimental data as given in the supplement of paper PMC12669032.
A number with no mark means an inactive call.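 The calls were made as follows: active = AUC reduced over 20% with Padj below 0.05 in at least 2 of 3 replicates; inactive = otherwise.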

What was measured:
Assay in all cases: growth AUC relative to DMSO control (median of replicates) (fraction); higher = more growth (less inhibition), active = hit call of the paper
Conditions in all cases: 20 µM; 24 h
Akkermansia muciniphila = tested on: Akkermansia muciniphila
Summary of the method: (§1)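 Area under the growth curve was normalised to the plate median of solvent-only wells, or to row and column medians on the industrial chemical plate. Growth curves came from anaerobic gut bacterial monocultures in mGAM at 37 °C, seeded at OD600 0.05 with 20 µM compound (1% DMSO), and read at OD600 hourly for 24 h with the minimum OD set to 0. The value is the median of three biological replicates grown on separate days.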

Bacteroides caccae = tested on: Bacteroides caccae
Summary of the method: as §1

Bacteroides clarus = tested on: Bacteroides clarus
Summary of the method: as §1

Bacteroides dorei = tested on: Bacteroides dorei
Summary of the method: as §1

Bacteroides stercoris = tested on: Bacteroides stercoris
Summary of the method: as §1

[1] = tested on: Bacteroides thetaiotaomicron
Summary of the method: as §1

Bacteroides uniformis = tested on: Bacteroides uniformis
Summary of the method: as §1

[2] = tested on: Bifidobacterium longum subsp. longum
Summary of the method: as §1

Clostridium difficile = tested on: Clostridium difficile
Summary of the method: as §1

Collinsella aerofaciens = tested on: Collinsella aerofaciens
Summary of the method: as §1

Coprococcus comes = tested on: Coprococcus comes
Summary of the method: as §1

Escherichia coli ED1a = tested on: Escherichia coli ED1a
Summary of the method: as §1

Escherichia coli IAI1 = tested on: Escherichia coli IAI1
Summary of the method: as §1

Eubacterium rectale = tested on: Eubacterium rectale
Summary of the method: as §1

[3] = tested on: Fusobacterium nucleatum subsp. animalis
Summary of the method: as §1

Lactobacillus gasseri = tested on: Lactobacillus gasseri
Summary of the method: as §1

Lactobacillus paracasei = tested on: Lactobacillus paracasei
Summary of the method: as §1

Odoribacter splanchnicus = tested on: Odoribacter splanchnicus
Summary of the method: as §1

[4] = tested on: Parabacteroides distasonis
Summary of the method: as §1

Parabacteroides merdae = tested on: Parabacteroides merdae
Summary of the method: as §1

Row | Structure (SMILES) | growth AUC (Akkermansia muciniphila) | growth AUC (Bacteroides caccae) | growth AUC (Bacteroides clarus) | growth AUC (Bacteroides dorei) | growth AUC (Bacteroides stercoris) | growth AUC [1] | growth AUC (Bacteroides uniformis) | growth AUC [2] | growth AUC (Clostridium difficile) | growth AUC (Collinsella aerofaciens) | growth AUC (Coprococcus comes) | growth AUC (Escherichia coli ED1a) | growth AUC (Escherichia coli IAI1) | growth AUC (Eubacterium rectale) | growth AUC [3] | growth AUC (Lactobacillus gasseri) | growth AUC (Lactobacillus paracasei) | growth AUC (Odoribacter splanchnicus) | growth AUC [4] | growth AUC (Parabacteroides merdae)
1 | c1ccc2c(c1)ccc1c3ccccc3sc21 | 1.03 | 0.999 | 0.987 | 0.969 | 1 | 0.998 | 0.972 | 1.25 | 1.02 | 0.99 | 0.965 | 0.988 | 1 | 0.942 | 1.01 | 0.974 | 1.03 | 0.984 | 1.1 | 1
2 | CC[C@H]1CCCC(O[C@H]2CC[C@H](N(C)C)[C@@H](C)O2)[C@@H](C)C(=O)C2=C[C@@H]3[C@@H](C=C(C)[C@@H]4C[C@@H](O[C@@H]5O[C@@H](C)[C@H](OC)[C@@H](OC)[C@H]5OC)C[C@@H]34)[C@@H]2CC(=O)O1.CC[C@H]1CCCC(O[C@H]2CC[C@H](N(C)C)[C@@H](C)O2)[C@@H](C)C(=O)C2=C[C@@H]3[C@@H](C=C[C@@H]4C[C@@H](O[C@@H]5O[C@@H](C)[C@H](OC)[C@@H](OC)[C@H]5OC)C[C@@H]34)[C@@H]2CC(=O)O1 (stereo not given in full) | 0.986 | 1.01 | 0.979 | 1.04 | 0.888 | 1 | 0.987 | 0.889 | 1.03 | 0.958 | 0.973 | 0.963 | 0.966 | 0.985 | 0.995 | 0.879 | 0.902 | 1.04 | 1.01 | 0.925
3 | CCc1cnc(C2=NC(C)(C(C)C)C(=O)N2)c(C(=O)O)c1 (stereo not given) | 0.891 | 1.01 | 0.971 | 0.951 | 0.985 | 0.981 | 1.01 | 0.937 | 0.993 | 0.983 | 0.975 | 0.995 | 1 | 0.962 | 0.981 | 1.04 | 0.924 | 0.961 | 0.989 | 1.01
4 | CCCCN(CC)C(=O)SCCC | 0.957 | 1.01 | 1.01 | 0.972 | 1.11 | 0.979 | 0.976 | 0.983 | 1.03 | 0.982 | 1.03 | 1.01 | 1.01 | 0.982 | 1.07 | 0.972 | 1.02 | 0.981 | 1.01 | 1.02
5 | COP(=O)(OC)OC=C(Cl)Cl | 1.04 | 1.05 | 1.01 | 0.984 | 1.17 | 1.03 | 1.03 | 1.04 | 1.05 | 1.01 | 1.03 | 1.01 | 1.02 | 1.04 | 1.09 | 0.912 | 1.04 | 1.01 | 1.05 | 1.01
6 | CCc1nn(C)c(C(=O)NCc2ccc(C(C)(C)C)cc2)c1Cl | 1.02 | 0.94 | 0.929 | 0.921 | 0.725 (active) | 0.694 (active) | 0.982 | 0.95 | 0.972 | 0.887 | 0.954 | 0.974 | 0.967 | 1.01 | 0.984 | 0.913 | 1.06 | 0.956 | 0.991 | 0.918
7 | CCOc1cc(OP(=S)(OC)OC)nc(CC)n1 | 0.924 | 1.03 | 1 | 1.01 | 1.13 | 0.994 | 0.996 | 1.01 | 0.997 | 1.03 | 0.984 | 1 | 1.01 | 1.04 | 1.04 | 0.996 | 1.05 | 0.987 | 0.951 | 0.979
8 | CCCOC(=O)c1ccccc1C(=O)OCCC | 1.16 | 1.04 | 1.03 | 0.983 | 1.18 | 0.992 | 0.989 | 1.05 | 0.999 | 1.01 | 1.11 | 1.02 | 1.05 | 1.1 | 1.15 | 0.999 | 1.09 | 0.698 | 0.953 | 0.993
